Compounds without any hit were thinned out: in the full panel of roughly 79,000, 15% have a hit. No stated cut-off is given here; in the data, active means growth inhibition above about 70%; inactive means the rest.
Key:
[1] = NCI Yeast Anticancer Drug Screen. Data for the rad50 strain (AID 155);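 further: 0% = growth of vehicle-only cultures of the same strain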; settings: S. cerevisiae rad50 strain growth inhibition, active compounds read high; at 50.0 µM unless noted
How it was run: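 Inhibition values express reduced yeast growth in compound-treated cultures relative to vehicle-treated controls.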

[2] = NCI Yeast Anticancer Drug Screen. Data for the mec2-1 strain (AID 157); settings: S. cerevisiae mec2-1 strain, active compounds read high; at 50.0 µM unless noted
How it was run: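 Using mec2-1 yeast: add compound, measure growth, express inhibition versus vehicle-treated cultures.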

[3] = NCI Yeast Anticancer Drug Screen. Data for the sgs1 mgt1 strain (AID 161);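 further: 0% = growth of cultures given vehicle only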; settings: S. cerevisiae sgs1 mgt1 strain, active compounds read high; at 50.0 µM unless noted
How it was run: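 Growth of a repair-deficient yeast mutant was monitored after compound treatment and expressed as inhibition relative to vehicle-treated cultures.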

[4] = NCI Yeast Anticancer Drug Screen. Data for the cln2 rad14 strain (AID 165);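 further: 0% = growth equal to vehicle treated cultures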; settings: S. cerevisiae cln2 rad14 strain, active compounds read high; at 50.0 µM unless noted
How it was run: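 Yeast strain cln2 rad14, bearing defects in cell cycle control and DNA repair, serves as the test system; values reflect growth inhibition compared with vehicle.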

[5] = NCI Yeast Anticancer Drug Screen. Data for the bub3 strain (AID 167); settings: S. cerevisiae bub3 mutant strain, active compounds read high; at 50.0 µM unless noted
How it was run: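 Steps: expose the mutant yeast strain to compound; grow alongside vehicle-treated cultures; measure growth; express inhibition against the vehicle cultures.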

[6] = NCI Yeast Anticancer Drug Screen. Data for the mlh1 rad18 strain (AID 175); settings: S. cerevisiae mlh1 rad18 strain growth inhibition, active compounds read high; at 50.0 µM unless noted
How it was run: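 Steps: expose repair-defective yeast to compound; measure growth; express inhibition against vehicle-treated controls.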

Measured: growth inhibition

COc1ccc(OC)c2[nH]c(Sc3c([N+](=O)[O-])ncn3C)nc12
inactive: [1] -5.95% | [2] -13.9% | [3] -15.4% | [4] 8.55% | [5] -15.2% | [6] -7.7%

Clc1cccc(/C=N\N=C\c2cccc(Cl)c2)c1
inactive: [1] -4.6% | [2] -7.75% | [3] 6.3% | [4] -8.75% | [5] -1.95% | [6] 5.45%

O=C(CC(=O)C(F)(F)F)c1ccccc1.O=C(CC(=O)C(F)(F)F)c1ccccc1.[Mn]
inactive: [1] -1.85% | [2] -0.35% | [3] 19.2% | [4] -13.7% | [5] 3.6% | [6] 18.5%

O=C(c1ccccc1)C1CC1C(=O)c1ccccc1 (configuration not stated)
inactive: [1] -3.55% | [2] -11.8% | [3] -6.1% | [4] -61.5% | [5] 38.3% | [6] -3.45%

ClCc1ccccc1C(c1ccccc1)c1ccccc1
inactive: [1] -0.8% | [2] 20.4% | [3] 7.1% | [4] -32.1% | [5] 24.9% | [6] 21.9%

O/N=C(Sc1ccccn1)/C(=N/O)Sc1ccccn1
inactive: [1] -7.25% | [2] 0% | [3] -2.9% | [4] -3.05% | [5] 4.7% | [6] 4.9%

CC(C)(C)CC(=O)NC1CCCCC1
inactive: [1] -6.55% | [2] -5.8% | [3] 12.2% | [4] -23.1% | [5] 3.4% | [6] 13.7%

CN(C)Cc1cc(-c2c(Cl)cccc2Cl)no1
inactive: [1] -18.8% | [2] -10.5% | [3] -10.4% | [4] 4% | [5] 7.1% | [6] -13.6%

O=C(CNc1nncs1)NO
inactive: [1] 15.1% | [2] -8.95% | [3] 0.3% | [4] 1.05% | [5] -1.35% | [6] -1.7%

COc1ccc(-c2oc(=O)cc(-c3ccccc3)c2-c2ccccc2)cc1
inactive: [1] 22.6% | [2] -11.6% | [3] 16.2% | [4] 4.2% | [5] -3.55% | [6] 14.7%

O=C(O)c1ccc(P(=O)(O)O)cc1[N+](=O)[O-]
inactive: [1] 26.4% | [2] 9.65% | [3] -9.45% | [4] 1.75% | [5] 4.25% | [6] -7%

CC(=O)OCC1OC(n2c(Br)nc3c(=O)[nH]c(N)nc32)C(OC(C)=O)C1OC(C)=O (configuration not stated)
inactive: [1] -1.5% | [2] 4.3% | [3] 0.8% | [4] -14.8% | [5] -10.2% | [6] 5.6%

COc1cc(Br)c(CC(NC=O)c2ccc(OC)c(OC)c2OC)cc1OC (configuration not stated)
inactive: [1] 0.4% | [2] -0.1% | [3] -6.95% | [4] -7.8% | [5] -1.5% | [6] 23.9%

Cc1nc2c(cnn2C)c(=O)n1C(C)C
inactive: [1] 3.3% | [2] -0.3% | [3] 3.8% | [4] -6.5% | [5] -11.3% | [6] 3.4%

Cc1c(SC(Cl)(Cl)Cl)cc([N+](=O)[O-])c(N(C)C)c1[N+](=O)[O-]
inactive: [1] 13.5% | [2] 24.9% | [3] 34.6% | [4] -43.9% | [5] 6.45% | [6] 10%

Cc1ccc(C)c(N=Nc2c(C)nc(N)nc2C)c1
inactive: [1] 1.8% | [2] -10.2% | [3] -9.45% | [4] -34.2% | [5] -22.1% | [6] -3.05%

C(=N\N1CN(/N=C/c2ccccc2)C(c2ccccc2)C1c1ccccc1)/c1ccccc1 (configuration not stated)
inactive: [1] -6.2% | [2] -3.15% | [3] 4.5% | [4] 7.35% | [5] -1.65% | [6] 7.05%

CC/C=C/C(CC)(C(=O)OCC)C(=O)OCC
inactive: [1] 5.45% | [2] -15.8% | [3] -6.7% | [4] -2% | [5] -16.3% | [6] -20.1%

Cc1cc(C)c(CC(C)C)c(C)c1
inactive: [1] 1.85% | [2] 6.25% | [3] 17.4% | [4] 31.4% | [5] 2.4% | [6] -2.45%

CN(C)c1ccc(/[N+]([O-])=N/N2C(=O)c3ccccc3C2=O)cc1
inactive: [1] -25.1% | [2] -24.4% | [3] -20.9% | [4] -52% | [5] -22.9% | [6] -25.5%

Cc1[nH]c(=S)[nH]c1C
inactive: [1] 4.1% | [2] 9.5% | [3] 12.2% | [4] 10% | [5] 15.7% | [6] 12.6%

NC(=O)CSCC(N)=O
inactive: [1] 0.75% | [2] -13.9% | [3] 3.45% | [4] 6.05% | [5] -2.75% | [6] 22%

Cc1ccc(S(=O)(=O)N2C(=O)CCC2C(=O)O)cc1 (configuration not stated)
inactive: [1] -0.95% | [2] -5.65% | [3] 10.6% | [4] -17.1% | [5] 2.2% | [6] 2.7%

CC12CCC(=O)C=C1CCCC2=O (configuration not stated)
inactive: [1] -7.6% | [2] -12.3% | [3] -11.6% | [4] -14.7% | [5] -7.75% | [6] -3.4%

CS/C(C)=N/OC(=O)NCCCCNc1ccc(N=[N+]=[N-])cc1
inactive: [1] 13.9% | [2] -4.15% | [3] 5.4% | [4] 36.7% | [5] 4.5% | [6] 0.6%

Nc1ncc(C(=O)O)s1
inactive: [1] -17.3% | [2] -4.6% | [3] -23.1% | [4] 7.35% | [5] 3.35% | [6] -4.8%

CC(=O)NC(CCC(=O)O)C(=O)O (configuration not stated)
inactive: [1] -0.55% | [2] -14.9% | [3] -7.15% | [4] -6.2% | [5] -20.1% | [6] -1.6%

CN(C)N=Nc1ccc(/C=C/C(=O)O)cc1
inactive: [1] 15.2% | [2] 4.8% | [3] 11.4% | [4] 1.65% | [5] 8.55% | [6] -4.95%

COC(=O)C1CCOC(C)N1C(=O)OC(C)(C)C (configuration not stated)
inactive: [1] 2.9% | [2] 0.75% | [3] 6.4% | [4] 11% | [5] 13.2% | [6] -34.5%

CCOC(=O)c1c[nH]c2c(Cl)c(Cl)ccc2c1=O
inactive: [1] -4.65% | [2] -19.1% | [3] -1.1% | [4] 12.9% | [5] 9.25% | [6] -6.95%

COc1cccc(C)c1O
inactive: [1] 9.8% | [2] -7.35% | [3] -7.8% | [4] 6.55% | [5] 20.6% | [6] 3.3%

c1ccc2cnncc2c1
inactive: [1] 0.35% | [2] -0.55% | [3] -11.8% | [4] 4.35% | [5] 11.7% | [6] 0.25%

CC(=O)ONC(C(=O)C(C)(C)C)C(=O)C(C)(C)C
inactive: [1] -1.4% | [2] -4.4% | [3] -3.9% | [4] 24.7% | [5] -2.7% | [6] -4.8%

CCN(CC)C(=O)N(O)C1CCCCC1
inactive: [1] -35.4% | [2] 2.2% | [3] -14.9% | [4] 8.05% | [5] 4.75% | [6] -7.2%

CCOc1ccccc1NC(=O)/C(=N\NC(C)(C)C)C1C(=O)Nc2ccccc2S1=O (configuration not stated)
inactive: [1] -4.3% | [2] -27.9% | [3] -9.85% | [4] 9.2% | [5] -6.9% | [6] 10.1%

Cn1cnc([N+](=O)[O-])c1Sc1nc2cc(Cl)c(F)cc2[nH]1
inactive: [1] -35.6% | [2] -27.9% | [3] -31.9% | [4] 8.5% | [5] -25.1% | [6] -29.4%

Cn1c2c(c(=O)c3cc(O)ccc31)CC(O)C(C)(C)O2 (configuration not stated)
inactive: [1] -8.9% | [2] -10.8% | [3] -11.7% | [4] -11% | [5] 8.8% | [6] -2.7%

COc1ccc(C2=C(N)c3ncccc3C2=O)cc1
inactive: [1] 5.55% | [2] -5.05% | [3] 7.4% | [4] 4.65% | [5] 19.9% | [6] -70.3%

C=CCOC(=O)COc1ccc(Cl)cc1
inactive: [1] -0.95% | [2] -8.1% | [3] -12.3% | [4] -2.15% | [5] -7.75% | [6] 0.55%

O=C1/C(=C/c2cccc(Cl)c2)CCCc2ccccc21
inactive: [1] 21.9% | [2] 13.8% | [3] 33.2% | [4] 11.3% | [5] 62.5% | [6] 44.4%

FC1=C(F)C2(F)C3CCC(O3)C2(F)C(Br)=C1F (configuration not stated)
inactive: [1] -9.6% | [2] -3.3% | [3] 3.2% | [4] -1.35% | [5] -6.15% | [6] 4.5%

CSc1ccc(Cl)cc1
inactive: [1] 6% | [2] -4.55% | [3] 1.7% | [4] 16.9% | [5] -1.2% | [6] 16.1%

Source: PubChem BioAssay (NCI)
